Bioassay records deposited in PubChem BioAssay by Broad Institute.
T_cruzi_growth-1: T. cruzi intracellular proliferation inhibitors, primary screen, cell-based, beta-gal Tulahuen parasites, NIH3T3 host, luminescence. T. cruzi beta-gal in NIH3T3, GalScreen luminescence, 90 h. inhibition, % at 8.34 µM. actives 5.9% (n = 77,000). AID 624255, 2012;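 active = mean inhibition above about 93%, with at least 55% of replicates each passing it, limit read from the data, passing the limit was not always enough; inconclusive = only one of those two conditions holds; inactive = neither condition holds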
C_diff_HTS: C. difficile growth inhibitors, primary screen, HTS; growth activity, negative = inhibition, % at 16 µg/mL (by protocol); actives 0.25% (n = 86,000); Clostridium difficile clinical isolate growth, OD600, 24 h; active compounds read low;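 active = mean growth activity at or below -80% and every replicate also at or below -80%; inconclusive = mean at or below -80% but some replicate above -80%; inactive = mean growth activity above -80%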;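 note: 0% = DMSO wells and -100% = levofloxacin 16 µg/mL wells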
Pf_Dd2_inh: P. falciparum Dd2 growth inhibitors, primary screen, SYBR Green fluorescence, single dose replicates; AID 1159554, 2015; 72 h; active compounds read low; activity change, % at 10 µM; actives 2.3% (n = 94,000); in the data active = activity change below about -80%; inconclusive = no clear call, values can overlap the other calls
T_cruzi_growth-2: T. cruzi intracellular proliferation inhibitors, confirmation, cell-based, NIH3T3 host, beta-gal parasite, luminescence, cherry-pick | actives 72% (n = 5,600) | shares compounds with T_cruzi_growth-1 | inhibition, % at 8.35 µM | T. cruzi beta-gal in NIH3T3, GalScreen luminescence, 90 h;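 active = mean replicate inhibition above about 95% and at least 55% of replicates individually reaching it, limit read from the data; inconclusive = only one of the two criteria is met; inactive = neither criterion is met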
T_cruzi_growth-3: inhibitors of intracellular T. cruzi replication, confirmation, NIH3T3 host cells, beta-gal parasites, cherry-pick, set 2 | T. cruzi beta-gal in NIH3T3, GalScreen luminescence, 90 h | shares compounds with T_cruzi_growth-1 | actives 21% (n = 5,600) | inhibition, % at 2.09 µM;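 active = mean inhibition above about 95%, with at least 55% of replicates also reaching it, limit read from the data; inconclusive = meets just one of the two conditions; inactive = meets neither condition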;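 note: plate controls were neutral control median for no effect and positive control median for full effect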
3T3_cytotox: cytotoxicity in mouse NIH/3T3 fibroblasts, confirmation, cytotoxicity control for T. cruzi proliferation inhibitor project, cell-based, cherry-pick, single point | NIH/3T3 viability, CellTiter-Glo ATP luminescence, 90 h | actives 14% (n = 5,600) | cytotoxicity (signal decrease), % at 8.35 µM | shares compounds with T_cruzi_growth-1;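 active = mean signal decrease across replicates above about 35% based on untreated-well scatter, with enough replicates individually passing, limit read from the data; inconclusive = no rule stated though some were filed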;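 note: 0% = median of neutral control wells and 100% = median of positive control wells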
NIH3T3_tox_2: NIH/3T3 fibroblast cytotoxicity, confirmation, cytotoxicity control, cell-based, cherry-pick, single point, set 2. AID 651744, 2012. inhibition, % at 24.9 µM. NIH/3T3 viability, CellTiter-Glo ATP luminescence, 90 h. actives 56% (n = 5,600). shares compounds with T_cruzi_growth-1;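 active = mean loss of cell viability signal at or above a set limit, and enough replicates individually reaching it; inconclusive = meets only the mean limit or only the replicate share; inactive = meets neither condition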;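 note: 0% = median of neutral control wells and 100% = median of positive control wells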
Active calls of the source: *; ? = inconclusive; . = no result shown. Shown are actives, neighbours in structure and some others; about 6.8% of the full set was active somewhere.

SMILES T_cruzi_growth-1 C_diff_HTS Pf_Dd2_inh T_cruzi_growth-2 T_cruzi_growth-3 3T3_cytotox NIH3T3_tox_2
C[C@@H]1CN([C@@H](C)CO)C(=O)c2cc(NC(=O)Nc3ccc(F)cc3)ccc2O[C@H]1CN(C)C(=O)Nc1ccc2c(c1)OCO2 7.6 4.2 -6.8 . . . .
CO[C@@H]1CN(C)C(=O)c2cc(NC(=O)c3cc(C)on3)ccc2OC[C@@H](C)N(S(=O)(=O)c2cccc(C)c2)C[C@H]1C 68.2 . -50.0 . . . .
CCCNC(=O)N1[C@H](CO)[C@H](c2ccc(-c3ccccc3)cc2)[C@H]1CNC(C)=O -30.3 -4.2 -61.3 . . . .
CCCN(C)C[C@@H]1Oc2cc(C#Cc3cccc(F)c3)ccc2S(=O)(=O)N([C@H](C)CO)C[C@@H]1C 108.1* 5.9 . 106.7* 55.4 15.4 106.4*
O=C(Nc1ccc2c(c1)[C@H]1C[C@@H](CC(=O)N3CCc4ccccc4C3)O[C@@H](CO)[C@H]1O2)NC1CCCC1 . -0.5 -12.6 . . . .
O=C(Nc1cc(F)ccc1F)N1CCCCN2[C@@H](CO)[C@@H](c3ccc(-c4cncnc4)cc3)[C@@H]2C1 108.2* -3.8 15.7 -6.0 -12.8 -30.9 -6.4
C[C@@H]1CN([C@@H](C)CO)S(=O)(=O)c2ccc(C#CCN(C)C)cc2O[C@@H]1CN(C)C(=O)c1ccccc1F -2.8 -2.6 -12.5 . . . .
COc1ccc2c3c([nH]c2c1)[C@H](CO)N(C(=O)Nc1ccc(F)cc1)CC31CN(C(=O)Cc2ccncc2)C1 . -3.9 -38.2 . . . .
CO[C@@H](CN(C)C(=O)Nc1ccc(F)cc1)[C@H](C)CN(Cc1ccccc1Cl)[C@H](C)CO -78.1 . -16.3 . . . .
COc1ccc(S(=O)(=O)N2CCCCN3[C@H](C2)[C@H](c2ccc(C#CC4CC4)cc2)[C@@H]3CO)cc1 123.5* 41.9 16.1 106.2* 72.8 15.2 -10.6
O=C(C[C@@H]1C[C@H]2c3cc(NC(=O)c4ccc5c(c4)OCO5)ccc3O[C@H]2[C@@H](CO)O1)NCc1ccc(Cl)cc1 22.5 -23.0 -15.9 . . . .
COc1ccc(NC(=O)Nc2ccc3c(c2)C(=O)N([C@H](C)CO)C[C@@H](C)[C@H](CN(C)C(=O)Nc2ccc(F)cc2)OCCCC[C@@H](C)O3)cc1 112.4* 0.8 -26.8 98.1* 103.5* -5.7 -10.3
CCS(=O)(=O)N1CCCCN2[C@H](CO)[C@@H](c3ccc(-c4ccccc4F)cc3)[C@H]2C1 84.4 -5.1 -15.2 . . . .
O=C(c1ccc2c(c1)OCO2)N1CC[C@@H]2[C@H](CO)Nc3ccc(C#Cc4ccccc4)cc3[C@@H]21 75.6 -1.4 -18.8 . . . .
C[C@@H]1CCCCO[C@@H](CN(C)Cc2ccc(C(F)(F)F)cc2)[C@@H](C)CN([C@@H](C)CO)C(=O)c2cc(NC(=O)C3CCCCC3)ccc2O1 ? 3.3 -26.2 102.4* 59.5 3.0 -20.4
C[C@@H]1CCCCO[C@H](CN(C)C(=O)Nc2ccc(C(F)(F)F)cc2)[C@H](C)CN([C@H](C)CO)C(=O)c2cc(NS(=O)(=O)c3ccc(Cl)cc3)ccc2O1 99.1* 13.9 -60.8 ? 117.5* 27.5 17.8
O=C(c1ccc(F)cc1)N1CCCCN2[C@H](CO)[C@@H](c3ccc(C#CC4(O)CCCC4)cc3)[C@H]2C1 100.1* -4.9 0.4 34.6 15.6 3.5 -5.6
COc1cccc(CNC(=O)C[C@H]2CC[C@@H]3[C@H](COc4ccc(NS(=O)(=O)c5ccccc5F)cc4C(=O)N3C)O2)c1 -18.6 -3.3 9.9 . . . .
C[C@@H]1CCCCO[C@@H](CN(C)S(=O)(=O)c2cccs2)[C@@H](C)CN([C@H](C)CO)C(=O)c2cc(NC(=O)Nc3ccc(C(F)(F)F)cc3)ccc2O1 18.4 -4.4 -66.5 . . . .
O=C(C[C@@H]1CC[C@H](NS(=O)(=O)c2ccccc2)[C@@H](CO)O1)N1CCN(c2ccccc2)CC1 . -5.0 22.0 . . . .
